{
  "source": "PubChem BioAssay (NCATS)",
  "note": "Inconclusive results are not listed. Values without a mark were called inactive. Active and inactive are the calls of the source. The call rests on the fitted dose curve; in most records, active means well fitted cell-killing curve with a large enough effect; inconclusive means small, poorly fitted or top-dose-only effect, or effect the other way; inactive means flat fitted curve, though single readings scatter. On the % scale 0 is the no-effect control and ±100 the full control effect; potency means the concentration at half of the fitted maximal effect.",
  "data": [
    {"test_system": "SKOV3", "assay": "Primary qHTS to identify gynecologic anti-cancer compounds using libraries of approved drugs and bioactive compounds (AID 1345084); further: nearly all actives have a fitted effect of over 55% in size", "details": "Gynecologic cancer cell panel viability, ATPlite luminescence, 48 h; series mostly up to 57.5 µM; activity change, negative = cytotoxicity: at the top concentration", "in_short": "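48 h compound exposure at 37 C, 5% CO2; five-point qHTS. ATPlite luminescence readout of cell ATP.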", "values": [
      {"smiles": "C/C=C(\\C)C(=O)O[C@H]1[C@H](OC(C)=O)[C@]2(CO)[C@H](O)[C@H](O)[C@]3(C)C(=CCC4[C@@]5(C)CC[C@H](O[C@@H]6O[C@H](C(=O)O)[C@@H](O)[C@H](O[C@@H]7OC[C@H](O)[C@H](O[C@@H]8OC[C@H](O)[C@H](O)[C@H]8O)[C@H]7O)[C@H]6O[C@@H]6O[C@H](CO)[C@@H](O)[C@H](O)[C@H]6O)C(C)(C)C5CC[C@]43C)[C@@H]2CC1(C)C", "note": "(stereo partly specified)", "activity change, negative = cytotoxicity": "6.49% [at 6.55 µM]"},
      {"smiles": "C[C@]12CC[C@@H](O)C[C@H]1CC[C@@H]1[C@@H]2CC[C@]2(C)C(=O)CC[C@@H]12", "activity change, negative = cytotoxicity": "0.651%"},
      {"smiles": "Clc1ccc(OCC2=NCCN2)cc1Cl", "activity change, negative = cytotoxicity": "-1.18%"},
      {"smiles": "CC12CCC3C(CCC4(O)CC(O)CCC34C=O)C1(O)CCC2C1=CC(=O)OC1", "note": "(stereo unspecified)", "Potency": "1580 nM (active)"},
      {"smiles": "COC(=O)C12C(=O)C(C)(O)C(=O)C1(C)C(C)=CC1C34CCC(OC3=O)C(C)(CO)C4CCC12C", "note": "(stereo unspecified)", "activity change, negative = cytotoxicity": "-2.17% [at 25.3 µM]"},
      {"smiles": "CCN1C[C@]2(COC(=O)c3ccccc3N3C(=O)C[C@H](C)C3=O)CC[C@H](OC)[C@@]34[C@@H]5C[C@H]6[C@H](OC)[C@@H]5[C@](O)(C[C@@H]6OC)[C@](O)([C@@H](OC)[C@H]23)[C@@H]14", "activity change, negative = cytotoxicity": "4%"},
      {"smiles": "COC(=O)[C@@]12C(=O)C(C)C(=O)[C@]1(C)C(C)=C[C@H]1[C@]3(C=O)CC[C@H](OC(C)=O)C(C)(C)[C@H]3CC[C@@]12C", "note": "(stereo partly specified)", "activity change, negative = cytotoxicity": "-6.6% [at 25.3 µM]"},
      {"smiles": "COC1=CC(=O)O[C@@H](CCc2ccccc2)C1", "activity change, negative = cytotoxicity": "10.4%"},
      {"smiles": "Cn1ncnc1COc1nn2c(-c3c(F)cccc3F)nnc2cc1C1CCC1", "activity change, negative = cytotoxicity": "0%"},
      {"smiles": "C=C[C@H]1[C@H](O[C@@H]2O[C@H](CO)[C@@H](O)[C@H](O)[C@H]2O)OC=C2C(=O)OCC[C@H]21", "activity change, negative = cytotoxicity": "-1.44% [at 38.5 µM]"},
      {"smiles": "C=C(CO)C(=O)O[C@H]1C/C(C)=C/CC/C(CO)=C/[C@H]2OC(=O)C(=C)[C@H]12", "activity change, negative = cytotoxicity": "-4.12% [at 38.5 µM]"},
      {"smiles": "CN(C(=O)Cc1ccccc1)C(CN1CCCC1)c1ccccc1", "note": "(stereo unspecified)", "activity change, negative = cytotoxicity": "11.9%"},
      {"smiles": "C[C@@]1(C(=O)O)CC[C@]2(C)CC[C@]3(C)C4=CC(=O)c5cc(O)c(O)cc5[C@]4(C)CC[C@@]3(C)[C@@H]2C1", "activity change, negative = cytotoxicity": "34.9% [at 25.3 µM]"},
      {"smiles": "CN1C(=O)N(c2ccc(C#N)c(C(F)(F)F)c2)C(=O)[C@]1(CO)c1ccccc1", "activity change, negative = cytotoxicity": "-0.94%"},
      {"smiles": "Clc1ccc(N2C[C@H]3CC[C@@H](C2)N3)nn1", "activity change, negative = cytotoxicity": "-2.11%"},
      {"smiles": "OC1(c2ccc(Cl)cc2)c2ccccc2C2=NCCN21", "note": "(stereo unspecified)", "activity change, negative = cytotoxicity": "15.1%"},
      {"smiles": "COC1CC(=O)C23C(=O)NC(CC(C)C)C2C(C)=C(C)C(OO)C3/C=C(\\C)CCC(O)C1O", "note": "(stereo unspecified)", "activity change, negative = cytotoxicity": "0.73% [at 25.3 µM]"},
      {"smiles": "CO[C@@H]1[C@H](O)[C@@H](O[C@@H]2C[C@H]3CC[C@@H]4C(CC[C@]5(C)[C@@H](C6=CC(=O)OC6)CC[C@]45O)[C@@]3(C)[C@H](O)C2)O[C@H](C)[C@@H]1O[C@@H]1O[C@H](CO)[C@@H](O)[C@H](O)[C@H]1O", "note": "(stereo partly specified)", "Potency": "562 nM (active)"},
      {"smiles": "OCCCCC#Cc1cncc(OC[C@@H]2CCN2)c1", "activity change, negative = cytotoxicity": "13.2%"},
      {"smiles": "COC1CC(O[C@H]2CC[C@@]3(C)C(=CCC4C3C(O)[C@@H](O)[C@]3(C)[C@@H](C(C)=O)CC[C@]43O)C2)OC(C)C1OC1CC(OC)C(OC2OC(C)C(O)C(O)C2O)C(C)O1", "note": "(stereo partly specified)", "activity change, negative = cytotoxicity": "-4.29% [at 11.6 µM]"},
      {"smiles": "N#C[C@@H](O[C@@H]1O[C@H](CO[C@@H]2O[C@H](CO)[C@@H](O)[C@H](O)[C@H]2O)[C@@H](O)[C@H](O)[C@H]1O)c1ccccc1", "activity change, negative = cytotoxicity": "13.5% [at 25.3 µM]"},
      {"smiles": "C=C(C)[C@H]1O[C@H]2CC[C@@]3(C)[C@@](O)(CC[C@H]4[C@@H]5OC(C)(C)[C@H]6C[C@@H]7C(=C)Cc8c(Cl)cc9[nH]c(c5c9c8[C@@]76O)[C@@]43C)[C@]23O[C@@H]3[C@H]1O", "activity change, negative = cytotoxicity": "14.3% [at 25.3 µM]"},
      {"smiles": "CCC(C)(C#N)O[C@@H]1O[C@H](CO)[C@@H](O)[C@H](O)[C@H]1O", "note": "(stereo partly specified)", "activity change, negative = cytotoxicity": "-4.04%"},
      {"smiles": "O=C(N1CCOCC1)N1CCN(c2ccc(Cl)cc2)CC1", "activity change, negative = cytotoxicity": "2.5%"},
      {"smiles": "CN1CCCC1CCOC(c1cc2nccc(C(=O)O)c2[nH]1)c1ccccc1Cl", "note": "(stereo unspecified)", "activity change, negative = cytotoxicity": "23%"},
      {"smiles": "CCCCCCn1c(=O)c(C(=O)Nc2ccc(C(=O)OCCC)cc2)c(O)c2ccccc21", "activity change, negative = cytotoxicity": "-0.233% [at 11.6 µM]"},
      {"smiles": "C=CC(C)(C)c1[nH]c2cccc3c2c1C[C@@H]1[C@@H]3[C@@H](OC(C)=O)[C@H](C)CN1C", "activity change, negative = cytotoxicity": "21.4% [at 38.5 µM]"},
      {"smiles": "CC1=C2C[C@H]3[C@@H](CC=C4C[C@@H](O)CC[C@@]43C)[C@@H]2CC[C@]12O[C@@H]1C[C@H](C)CN[C@H]1[C@H]2C", "activity change, negative = cytotoxicity": "4.27%"},
      {"smiles": "CC1=CC2/C=C(\\C)CCC(O)C3OC(C)(C)OC3CC(=O)OC23C(=O)NC(CC(C)C)C3C1C", "note": "(stereo unspecified)", "activity change, negative = cytotoxicity": "20.7% [at 25.3 µM]"},
      {"smiles": "CCN1C[C@]2(COC)[C@H](O)C[C@H](OC)[C@]34[C@@H]5C[C@]6(O)[C@H](OC(=O)c7ccccc7)[C@@H]5[C@@](O)([C@H]([C@H](OC)[C@H]23)[C@@H]14)[C@@H](O)[C@@H]6OC", "activity change, negative = cytotoxicity": "-4.41% [at 38.5 µM]"},
      {"smiles": "CC(=O)O[C@H]1C[C@@H](OC(C)=O)C(C)(C)C2C[C@@H](O)[C@]3(C)C(CC[C@@]4(C)[C@H](C5=CC(=O)OC5O)C[C@H]5O[C@]543)[C@]21C", "note": "(stereo partly specified)", "activity change, negative = cytotoxicity": "2.19% [at 25.3 µM]"},
      {"smiles": "COC1C(O)C(C)OC(OC2C(CO)O[C@@H](O[C@@H]3CC4CCC5C(CC[C@]6(C)[C@@H](C7=CC(=O)OC7)CC[C@]56O)[C@@]4(C)[C@H](O)C3)C(O)C2O)C1O", "note": "(stereo partly specified)", "Potency": "2820 nM (active)"},
      {"smiles": "COC1CC(O[C@H]2CC[C@]3(C=O)C4CC[C@]5(C)[C@@H](C6=CC(=O)OC6)CC[C@]5(O)[C@@H]4CC[C@]3(O)C2)OC(C)C1O[C@@H]1O[C@H](CO)[C@@H](O)[C@H](O)[C@H]1O", "note": "(stereo partly specified)", "Potency": "447 nM (active)"},
      {"smiles": "C[C@H]1C(=O)O[C@H]2[C@H](O)[C@]34C5OC(=O)[C@]3(O[C@@H]3OC(=O)[C@H](O)C34[C@H](C(C)(C)C)[C@H]5O)C12O", "note": "(stereo partly specified)", "activity change, negative = cytotoxicity": "-1.98% [at 25.3 µM]"},
      {"smiles": "CC(CCc1ccc(O)cc1)O[C@@H]1O[C@H](CO[C@H]2OC[C@](O)(CO)[C@H]2O)[C@@H](O)[C@H](O)[C@H]1O", "note": "(stereo partly specified)", "activity change, negative = cytotoxicity": "17.2% [at 25.3 µM]"},
      {"smiles": "C[C@@](O)(COc1ccc(C#N)cc1)C(=O)Nc1ccc(C#N)c(C(F)(F)F)c1", "activity change, negative = cytotoxicity": "-3.22%"}
    ]}
  ]
}
